The source of these data is PubChem BioAssay (NCATS).

Several values for one entry are separate records, joined by “and”; a condition that tells them apart may be missing. Equal values may be shown once. Inconclusive results are not listed. Activity calls are given as the source filed them. The call rests on the fitted dose curve; in most records, active means well fitted curve in the direction sought with a large enough effect; inconclusive means small, poorly fitted or top-dose-only effect, or another doubt; inactive means no such curve, though single readings can be large; an effect the other way counts as inactive or inconclusive.
Potency means the concentration at half of the fitted maximal effect.

Chain of N-terminal Xaa-Pro-Lys N-methyltransferase 1 (Homo sapiens) (Q9BV86 whole entry, looked up): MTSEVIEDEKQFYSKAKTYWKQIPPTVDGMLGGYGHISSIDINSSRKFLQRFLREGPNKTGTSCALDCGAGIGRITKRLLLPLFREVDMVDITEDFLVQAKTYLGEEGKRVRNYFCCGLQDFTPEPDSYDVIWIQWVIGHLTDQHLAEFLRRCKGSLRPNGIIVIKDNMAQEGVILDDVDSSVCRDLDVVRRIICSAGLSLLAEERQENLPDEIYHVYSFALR

The first assay concerns the target N-terminal Xaa-Pro-Lys N-methyltransferase 1 (Homo sapiens) (UniProt Q9BV86). In words: Confirmatory qHTS for Inhibitors of N-terminal methyltransferase 1 (NTMT1): MTaseGlo Assay (AID 1645874). Further: nearly all actives have a fitted effect of over 65% in size. As to conditions: NTMT1 enzyme, MTase-Glo SAH luminescence; series mostly up to 100 µM. The gist of the method:
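Inhibition was derived from luminescence after SAH-to-ATP conversion, scaled between no-enzyme and DMSO wells, then fitted by 4-parameter Hill. Conditions: 125 nM NTMT1, 100 uM SAM, 1 uM SPKRIA, 30 min RT.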
Background: Quantitative high-throughput screening tests each substance at several concentrations.
In the case of `OCCCNc1cc(-c2ccnc(Nc3cccc(Cl)c3)n2)ccn1`, the Potency was 22.4 µM (active).

As to `C#Cc1cccc(Nc2ncnc3cc(OC)c(OCCCCCCC(=O)NO)cc23)c1`, the Potency is 31.2 µM (active).

As to `C[C@@H](Oc1cc(-c2cnn(C3CCNCC3)c2)cnc1N)c1c(Cl)ccc(F)c1Cl`, the Potency is 39.8 µM (active).

In the case of `Cc1cc(Nc2cc(CN3CCOCC3)c3nc(C)c(Cc4ccc(Cl)cc4F)n3n2)n[nH]1`, the Potency is 20.5 µM (active).

Tested on in another assay: not listed separately
In words: Primary qHTS for inhibitors of nuclear receptor binding SET domain protein 2 (NSD2) in an isogenic RCH-ACV NSD2 p.E1099K mutant (9B) (AID 1645876). Further: nearly all actives have a fitted effect of over 70% in size. The settings on record: RCH-ACV (leukaemia line) NSD2 E1099K (9B) viability, CellTiter-Glo, 72 h; series mostly up to 44.9 µM.
On to `OCCCNc1cc(-c2ccnc(Nc3cccc(Cl)c3)n2)ccn1`, for which the Potency was 29 nM (active) and 52.5 nM (active).

`COc1cc2c(Oc3ccc(-c4cnc(Nc5ccc(F)cc5)n(C)c4=O)cc3F)ccnc2cc1OCCCN1CCOCC1`: the Potency was 4.09 µM (active) and 1.48 µM (active).

In the case of `C#Cc1cccc(Nc2ncnc3cc(OC)c(OCCCCCCC(=O)NO)cc23)c1`, the Potency was 515 nM (active) and 590 nM (active).

In the case of `Nc1nccc(Oc2ccc(NC(=O)c3c[nH]cc(-c4ccc(F)cc4)c3=O)cc2F)c1Cl`, the Potency was 11.8 µM (active).

For `CCS(=O)(=O)c1cccc(-c2cc(C(=O)NC3CCN(C)CC3)c(C)c3[nH]c4ncc(C)cc4c23)c1`, the Potency was 113 nM (active) and 166 nM (active).

Take `Nc1ccccc1NC(=O)c1ccc(CNc2nccc(-c3cccnc3)n2)cc1`: the Potency was 258 nM (active) and 590 nM (active).

`CC(C)(C)c1cnc(CSc2cnc(NC(=O)C3CCNCC3)s2)o1`: the Potency is 0.209 µM (active).

On to `Nc1ncnc2c1c(-c1cccc(OCc3ccccc3)c1)cn2C1CC(CN2CCCC2)C1` (configuration not stated), for which the Potency is 11.8 µM (active).
